These results are taken from PubChem BioAssay (NCI).

Test systems include NCI-H23 lung; NCI-H226 lung; NCI-H322M lung; HOP-62 NSCLC; NCI-H460 lung; NCI-H522 lung; A549/ATCC NSCLC; 786-0 renal; COLO 205 colon; DU-145 prostate.
What all share (experiment): NCI-60 one-dose screen, 48 h (100 = growth as untreated, 0 = no growth, -100 = all killed)
Common to all, as to conditions: 10 µM

The panel holds about 83,000 compounds, 20% with a hit somewhere; the sample as a whole holds those more often.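 Cell lines were cultured in 96-well plates, exposed to a single compound concentration, and assessed for percent growth 48 hours later.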 Values without a mark were called inactive. Calls of active or inactive are those of the source. Rule for the calls: active = growth percent below 10; inactive = the rest.

In the case of `CC(C)C[C@H](NC(=O)[C@H](Cc1cccc2ccccc12)NS(=O)(=O)c1cccc2cccnc12)B(O)O`, the growth in the test with NCI-H23 lung is -52.9% (active); with NCI-H226 lung, -66.6% (active); in the test with NCI-H322M lung it was -9.95% (active); with HOP-62 NSCLC, -72.3% (active); in the test on NCI-H460 lung it was -53.2% (active); in the test with NCI-H522 lung, -56.4% (active). Besides, the growth was 5.39% (active) with A549/ATCC NSCLC, -19.4% (active) in the test with 786-0 renal, -36.5% (active) in the test with COLO 205 colon and -20.7% (active) with DU-145 prostate.
With `CCN(CC)CCNC(=O)c1ccc(NC(C)=O)cc1`, the growth is 94.5% in the test with NCI-H23 lung; 110% in the test with NCI-H226 lung; 105% with NCI-H322M lung; 103% in the test on HOP-62 NSCLC; 113% with NCI-H460 lung; 111% with NCI-H522 lung. Besides, the growth in the test with A549/ATCC NSCLC was 98.5%; in the test on 786-0 renal, 108%; in the test with COLO 205 colon, 112%; in the test on DU-145 prostate, 119%.
Turning to `COC(=O)C(C(C[N+](=O)[O-])c1ccccc1)=P(c1ccccc1)(c1ccccc1)c1ccccc1` (configuration not stated), the growth with NCI-H23 lung was 92.4%; in the test with NCI-H226 lung it was 96.6%; with NCI-H322M lung, 94.3%; with HOP-62 NSCLC, 96.1%; in the test on NCI-H460 lung, 101%; with NCI-H522 lung, 83.3%. Also, the growth is 101% with A549/ATCC NSCLC, 96.1% with 786-0 renal, 106% with COLO 205 colon and 89.6% in the test with DU-145 prostate.
Regarding `Nc1ccn(C2CC(O)C(CO)O2)c(=O)n1` (configuration not stated), the growth in the test with NCI-H23 lung was 105%; with NCI-H226 lung, 99.1%; in the test on NCI-H322M lung, 223%; in the test on HOP-62 NSCLC, 98.8%; in the test on NCI-H460 lung it was 102%; in the test with NCI-H522 lung, 109%. Moreover, the growth with A549/ATCC NSCLC is 108%; in the test on 786-0 renal, 100%; with COLO 205 colon it was 108%; with DU-145 prostate, 120%.
`O=C1Nc2ccccc2C1=NC1CCCCC1`: the growth in the test with NCI-H23 lung was 95.2%; with NCI-H226 lung it was 92%; in the test with NCI-H322M lung, 90.3%; in the test on HOP-62 NSCLC, 88.3%; in the test with NCI-H460 lung, 105%; in the test with NCI-H522 lung, 70.4%. Also, the growth was 103% in the test on A549/ATCC NSCLC, 93.6% in the test on 786-0 renal, 96.5% in the test on COLO 205 colon and 110% in the test on DU-145 prostate.
As for `CC1(O)CCC2CC3OC3(C)CCC3OC3(C)CCC1C2(C)C` (configuration not stated), the growth is 105% in the test on NCI-H23 lung; 108% in the test on NCI-H226 lung; 114% with NCI-H322M lung; 98.8% in the test with HOP-62 NSCLC; 112% in the test on NCI-H460 lung; 98.1% with NCI-H522 lung. Besides, the growth in the test with A549/ATCC NSCLC is 90.7%; with 786-0 renal, 99.7%; with COLO 205 colon it was 106%.
Take `COc1ccc(Nc2nc3ccc(NC(=O)NC4CCCCC4)cc3[nH]c2=O)cc1`: the growth in the test with NCI-H23 lung was 94.1%; in the test on NCI-H226 lung it was 94.5%; with NCI-H322M lung it was 96.1%; in the test on HOP-62 NSCLC it was 83.9%; with NCI-H460 lung, 102%; in the test with NCI-H522 lung, 87.3%. For the same compound, the growth with A549/ATCC NSCLC is 89.5%; with 786-0 renal, 72.7%; in the test on COLO 205 colon, 112%; in the test with DU-145 prostate, 107%.
As to `O=C(Nc1nc2ccc(F)cc2s1)c1cc(-c2ccc(F)cc2)n2nc(-c3ccccc3)cc2n1`, the growth is 79.7% in the test with NCI-H23 lung; 105% with NCI-H226 lung; 111% with NCI-H322M lung; 64.1% in the test on HOP-62 NSCLC; 59.5% in the test on NCI-H460 lung; 98.9% in the test on NCI-H522 lung. In addition, the growth is 92.1% with A549/ATCC NSCLC, 101% in the test with 786-0 renal, 96.4% in the test on COLO 205 colon and 87% in the test on DU-145 prostate.
Turning to `CC/C(=C(/c1ccc(OCCN(C)C)cc1)c1ccc(OC(=O)CCCCCCCCC(=O)c2c(C)[nH]c(/C=C3\N=C(c4ccc[nH]4)C=C3OC)c2C)cc1)c1ccccc1`, the growth was 88% in the test on NCI-H23 lung; 52.6% in the test with NCI-H226 lung; 77% in the test on NCI-H322M lung; 75.9% in the test on HOP-62 NSCLC; 46.9% with NCI-H460 lung; 54.5% with NCI-H522 lung. Further, the growth is 50% with A549/ATCC NSCLC, 63.9% with 786-0 renal, 88% in the test on COLO 205 colon and 67.6% in the test on DU-145 prostate.
As for `COc1cc(-c2nc(-c3nnc(-c4ccc(F)c(Cl)c4)o3)c3ccccn23)cc(OC)c1OC`, the growth in the test on NCI-H23 lung is 70.1%; with NCI-H226 lung, 15.3%; in the test on NCI-H322M lung, 54.5%; in the test with HOP-62 NSCLC it was -65.6% (active); in the test on NCI-H460 lung it was 7.43% (active); with NCI-H522 lung it was 5.92% (active). Moreover, the growth with A549/ATCC NSCLC is 23.7%; in the test with 786-0 renal it was 45.5%; in the test on COLO 205 colon it was 43.7%; with DU-145 prostate, 41%.
Turning to `Cc1cc(=O)n2nnc3c4ccccc4ccc3n12`, the growth in the test on NCI-H23 lung is 94%; in the test with NCI-H226 lung, 59.8%; with NCI-H322M lung, 96.3%; in the test on HOP-62 NSCLC, 70%; in the test with NCI-H460 lung, 83.9%; in the test with NCI-H522 lung, 87.9%. In addition, the growth with A549/ATCC NSCLC was 60.2%; with 786-0 renal, 89.8%; in the test on COLO 205 colon, 8.79% (active); with DU-145 prostate it was 98.8%.
As for `N#Cc1cc(-c2cc3ccccc3o2)oc1N`, the growth in the test with NCI-H23 lung is 11.4%; in the test with NCI-H226 lung, 17.4%; in the test with NCI-H322M lung, 2.76% (active); in the test with HOP-62 NSCLC, 20%; in the test with NCI-H460 lung, 9.76% (active); in the test on NCI-H522 lung it was -4.4% (active). The growth with A549/ATCC NSCLC was -5.69% (active); with 786-0 renal, 11.7%; in the test on COLO 205 colon it was 12.9%.
Take `Clc1nc(Cl)c2c(ncn2C/C=C\Cn2cnc3c(Cl)nc(Cl)nc32)n1`: the growth in the test with NCI-H23 lung was -15.8% (active); in the test with NCI-H226 lung it was -80.1% (active); in the test on NCI-H322M lung it was 8.09% (active); in the test with HOP-62 NSCLC, 11.2%; in the test with NCI-H460 lung, 0.846% (active); in the test on NCI-H522 lung, -70.6% (active). The growth is -79.4% (active) in the test with A549/ATCC NSCLC, -4.46% (active) in the test on 786-0 renal and -51.5% (active) with COLO 205 colon.
Take `NC(=O)c1ccc(-c2cccc3c(=O)nc(N4CCOCC4)oc23)cc1`: the growth in the test with NCI-H23 lung was 92.4%; in the test on NCI-H226 lung, 82.6%; in the test with NCI-H322M lung it was 93%; in the test on HOP-62 NSCLC, 95.1%; in the test with NCI-H460 lung it was 105%; in the test with NCI-H522 lung, 89.5%. Moreover, the growth with A549/ATCC NSCLC was 100%; in the test on 786-0 renal, 100%; with COLO 205 colon it was 104%; in the test with DU-145 prostate, 103%.
